# Results: PubChem BioAssay (EPA / NIEHS)
# Activity calls are given as the source filed them. Rule for the calls: active = hit-call score of the fitted dose curve at least 0.9, where 1 is the maximum; inactive = score below 0.9.
# Read-out: CD90, THY1 (gene 7070)
# Test: BSK_BF4T_CD90: BioMAP Diversity Plus: BF4T Assay for CD90 Biomarker Activity (AID 2284262)
# Settings: primary human bronchial epithelial cells with fibroblasts
# Experimental: BSK_BF4T is a cell-based, multiplexed-readout assay that uses bronchial epithelial cells and dermal fibroblasts, a human vascular primary cell, with measurements taken at 24 hours after chemical dosing in a microplate: 96-well plate.BSK_BF4T_CD90 is an assay component measured in the BSK_BF4T assay. It measures CD90 antibody related to regulation of gene expression using ELISA technology.Data from the assay component BSK_BF4T_CD90 was analyzed at the endpoint, BSK_BF4T_CD90, in the positive analysis fitting direction relative to DMSO as the negative control and baseline of activity. Using a type of binding reporter, gain or loss-of-signal activity can be used to understand protein changes. To generalize the intended target to other relatable targets, this assay endpoint is annotated to the 'cytokine' intended target family, where the subfamily is 'inflammatory factor'.
# The levels of cell surface (or secreted, indicated by the prefix "s") biomarker endpoints were measured by ELISA. Overt cytotoxicity to cells in confluent adherent cultures (all systems other than the BT system) was assessed by measuring total protein levels using sulforhodamine B (SRB) staining in parallel cultures at the time of biomarker measurements, indicated as SRB endpoints. For proliferation assays for adherent cell types, individual cell types are cultured at sub-confluence and relative cell numbers quantified by SRB staining at time points optimized for each system (48 h: 3C and CASM3C systems; 72 h: BT and HDF3CGF systems; 96 h: SAg system). SRB was performed by staining cells with 0.1% SRB after fixation with 10% TCA and reading wells at 560 nm.Viability and proliferation of PBMC (T cells) was quantified by Alamar Blue reduction for the SAg and BT systems. For PBMC viability (referred to as PBMC Cytotoxicity within the assay endpoint names), cells were plated (75,000/well in a 96-well plate) and then chemical samples added for 1 h before addition of activators, SEB and TSST-1 (20 ng/mL final concentration each). Cells were incubated for 90 h. Then, Alamar Blue (20 uL/well) (Invitrogen, Cat DAL1100) was added for 6 h, and the plates were read with a fluorescence microplate reader at 546/580 nm (excitation/emission). For PBMC proliferation, cells were plated and activated as above but incubated for only 16 h prior to addition of Alamar Blue. Plates were read after 6 h.
row,SMILES,outcome
1,O=C(O)C(F)(OC(F)(F)C(F)(F)C(F)(F)F)C(F)(F)F (centres undefined),inactive
2,O=C(O)C(F)(F)OC(F)(F)C(F)(F)OC(F)(F)C(=O)O,inactive
3,NC(=O)C(F)(F)C(F)(F)F,inactive
4,O=C(O)C(F)(F)C(F)(F)C(=O)O,inactive
5,OCC(F)(F)OC(F)(F)C(F)(F)OC(F)(F)C(F)(F)OC(F)(F)F,inactive
6,C=CC(=O)OCC(F)(F)C(F)F,inactive
7,O=C(O)C(F)(F)OC(F)(F)C(F)(F)OC(F)(F)F,inactive
8,FC(F)(F)C(F)(C(F)(F)F)C(F)(F)C(F)(F)CC1CO1 (centres undefined),inactive
9,O=C(O)C=CC(F)(C(F)(F)F)C(F)(F)F,inactive
10,OCC(F)(F)OC(F)(F)C(F)(F)OC(F)(F)CO,inactive
11,O=S(=O)(F)C(F)(F)C(F)(F)C(F)(F)C(F)(F)C(F)(F)C(F)(F)C(F)(F)C(F)(F)F,inactive
12,CC(O)C(F)(F)C(F)(F)F (centres undefined),inactive
13,COC(=O)C(F)(F)C(F)(F)OC(F)(C(F)(F)F)C(F)(F)OC(F)=C(F)F (centres undefined),inactive
14,OCC(F)(F)OC(F)(F)C(F)(F)OC(F)(F)C(F)(F)OC(F)(F)CO,inactive
